# Measured values taken from PubChem BioAssay AID1671188 (National Center for Advancing Translational Sciences (NCATS), 2021).
# Screen size: about 100,000 compounds; about 250 (0.25%) were called active. Another 7% or so got no clear call; they are omitted. The entries come from a sample that favours actives as a whole. Values without a mark were called inactive. Calls follow the shape of the dose curve; as a rule, active = well fitted inhibition curve with a large enough effect; inconclusive = small, poorly fitted or top-dose-only effect; inactive = flat fitted curve, though single readings scatter.
# Biological target: Alanine aminotransferase 2 (Homo sapiens) (UniProt Q8TD30)
# Experiment: Primary qHTS assay for inhibitors of Glutamate pyruvate transaminase 2 (GPT2); also: nearly all actives have a fitted effect of over 60% in size
# Conditions: Recombinant GPT2, coupled pyruvate oxidase/HRP Amplex Red fluorescence; series mostly up to 57.7 µM; activity change, negative = inhibition: at the top concentration
# Description: Assay Provider: Zhenghe John Wang Ph.D.
# Case Western Reserve University, Cleveland OH
# Glutamate pyruvate transaminase 2 (GPT2) catalyzes the reversible transamination of glutamate and pyruvate to provide a-ketoglutarate and alanine. We have optimized an assay for GPT2 enzymatic activity that couples pyruvate formation to detection of fluorescence using an established pyruvate oxidase/horseradish peroxidase / Amplex Red system.
# Screening conditions were 250uM a-KG, 2mM L-alanine, and 10ng/uL GPT2 in […] of solution; 10uL of Amplex reaction mix (outlined below) were added so that final concentrations of Amplex reagents in 50uL were 0.2mM ThPP, 0.2U/mL PO and HRP, and 50uM Amplex.
# NOTE: The volume of GPT2 in the system depends on the activity of it. The activity is different every batch. You need to test the activity before the assay. For full plate assay with automation, plate 20uL of GPT2 buffer to pin into, then add 10uL of GPT2 dilution followed immediately by 10uL of substrate dilution. 2 Columns of the plate were devoted to GPT2 buffer ([…] PH7.5, 0.0001% Tween) + 50uM AOA (known GPT2 inhibitor) to serve as a positive control. Complete the assay as normal. Amplex-red buffer: […] PH7.5, 1 mM EDTA, 1 mM MgCl2.
# 1. Combine a-KG and L-alanine at desired concentrations and incubate for at least 10 minutes at 37C. Stocks of L-alanine and a-KG are diluted in distilled water. However, the stocks were diluted in GPT2 buffer for the assay.
# 2. Prepare GPT2 dilution at the desired concentration in GPT2 buffer.
# 3. Plate 40uL of GPT2 dilution with 40uL of substrate dilution and let incubate for 30 minutes at room temperature.
# 4. Add 20uL of Amplex reaction mix prepared as follows: 1.5uL 200U/mL Horseradish Peroxidase, 200mM Thiamine Pyrophosphate, 200U/mL Pyruvate Oxidase; 7.5uL 10mM Amplex Red; 288uL Amplex Buffer.
# 5. Incubate for 30 minutes at room temperature in the dark, then image using AM_Amplex_Fluorescence on plate reader nearest the window.
# % is scaled to controls: 0 for no effect and ±100 for the full control effect; potency is read from the fitted curve at half-maximal effect.
# Alanine aminotransferase 2 (Homo sapiens), sequence (Q8TD30 whole entry, looked up): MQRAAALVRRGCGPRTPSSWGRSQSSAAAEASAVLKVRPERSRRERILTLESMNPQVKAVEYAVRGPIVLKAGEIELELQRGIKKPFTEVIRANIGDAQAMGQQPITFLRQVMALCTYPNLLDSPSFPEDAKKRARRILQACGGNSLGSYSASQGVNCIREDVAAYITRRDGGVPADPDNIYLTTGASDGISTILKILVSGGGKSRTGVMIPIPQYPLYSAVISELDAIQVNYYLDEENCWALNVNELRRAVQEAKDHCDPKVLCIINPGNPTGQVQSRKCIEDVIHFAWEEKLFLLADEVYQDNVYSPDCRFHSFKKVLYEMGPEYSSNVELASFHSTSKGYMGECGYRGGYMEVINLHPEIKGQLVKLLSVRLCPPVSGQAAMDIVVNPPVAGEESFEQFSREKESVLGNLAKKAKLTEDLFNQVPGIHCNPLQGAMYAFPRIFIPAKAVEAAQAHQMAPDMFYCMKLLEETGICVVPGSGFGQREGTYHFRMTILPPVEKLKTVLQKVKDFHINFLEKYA
SMILES,"activity change, negative = inhibition",outcome,Potency
COC(=O)c1cccc(NC(=S)N[C@H]2CO[C@H]3[C@@H]2OC[C@H]3OC(=O)Nc2ccc(Oc3ccccc3)cc2)c1,–,inactive,–
CCOC(=O)C(C)Oc1cccn2c(=O)c(-c3cc(C)n(-c4cccc(F)c4)n3)c(C)nc12 (centres undefined),–,inactive,–
COc1ccc(NC(=O)N2CCC(O)(c3csc(CN4CCc5ccccc5C4)n3)CC2)cc1,-11.3%,–,–
O=C(C1CCCN(Cc2cccc(-c3ccc(F)cc3F)c2)C1)N1CCCCC1 (centres undefined),-2.29%,–,–
Cn1cc(CN2CCOC[C@H]2c2ncc(-c3cccc(F)c3)[nH]2)c2ccccc21,-3.28% [at 88.5 µM],–,–
O=S(=O)(Cc1ccccc1)N1CC(c2nc(-c3ccncc3)no2)C1,2.41%,–,–
O=C(c1ccccc1Cl)N1CCC2(CC1)NC(=O)N(c1cccc(Cl)c1)N2,-13.9%,–,–
O=C(NC1CCN(C(=O)c2ccc(-c3cncnc3)cc2)CC1)c1ccccn1,4%,–,–
c1ccc2c(CN3CCC[C@H]3c3nc(-c4ccnc(N5CCOCC5)c4)no3)c[nH]c2c1,1.43% [at 88.5 µM],–,–
O=C(NCCc1ccccn1)C1CCCN(c2nc(-c3ccccc3)nc3c2CCC3)C1 (centres undefined),2.94%,–,–
CC(=O)/C(C)=N/O,–,–,20 µM (active)
COCCOc1ccnc(-c2noc([C@@H]3CCCN3Cc3ccc(Cl)cc3)n2)c1,–,inactive [at 88.5 µM],–
CCCN(C)c1nccnc1OC1CCN(C(=O)c2ccnn2C)C1 (centres undefined),2.99%,–,–
CN1c2cc(C(=O)NCc3ccccc3Br)ccc2C(=O)N2CCCCC21 (centres undefined),–,inactive,–
CN1CCN(C(=O)c2ccc(-c3nnc4ccc(NC(=O)C5CCC5)cn34)cc2)CC1,–,inactive,–
CN(C)C(=O)CCc1ccc2c(c1)CN(Cc1cn[nH]c1-c1ccc(F)cc1)CCO2,-9.05%,–,–
O=C(c1cccc(Cl)c1)N1CCC(C(=O)N2CCC(N3CCOCC3=O)CC2)CC1,–,inactive,–
CCc1cccc2c(C(CC(=O)NCC(C)C)c3cccc(OC)c3)c[nH]c12 (centres undefined),2.13%,–,–
CCC(C)(C)C(=O)N1CC(c2nnc(-c3ccncc3)o2)C2(CCOCC2)C1 (centres undefined),–,inactive,–
Cc1ccc(S(=O)(=O)CCNC(=O)c2cc3n(n2)CCCNC3)cc1,–,inactive,–
COCCN1C(=O)CCC2(C(=O)NCc3cn[nH]c3C)CCCC=C12 (centres undefined),-8.64%,–,–
CCOC(=O)c1ccc(NC(=O)Cn2c(N3CCOCC3)nc(CC)cc2=O)cc1,–,inactive,–
COc1ccc(CC(=O)NC2CCN(Cc3ccc(-c4ccccc4OC)cc3)C2)cc1 (centres undefined),-5.21%,–,–
COc1ccc(C(=O)N(C)Cc2ccc(F)cc2)cc1,0.769% [at 88.5 µM],–,–
O=C(Cc1ccc(F)cc1)N1CCC(C(=O)N2CCC(c3nc4ncccc4[nH]3)CC2)C1 (centres undefined),1.34%,–,–
O=C(NCCCc1ccccc1)c1n[nH]c2c1CN(C(=O)C1CC1)CC2,3.69%,–,–
Cc1ccc(CN2CCC3(CC2)CN(C2CCC2)CC3CO)o1 (centres undefined),1.81%,–,–

SMILES,"activity change, negative = inhibition",outcome,Potency
O=C1C[C@H]2CC[C@@H](CN1)N2C(=O)c1csc2nc(-c3ccccc3Cl)cn12,-4.63%,–,–
NC(=O)c1cccnc1N1CCN(CC2(O)CNCCOC2)CC1 (centres undefined),-3.06%,–,–
COC1CN(c2ccc(C)cc2)C12CCN(C(=O)Cc1cccc(F)c1)CC2 (centres undefined),–,inactive,–
Cc1ccc(S(=O)(=O)N2CCCC(CCC(=O)NC3CCCCC3)C2)cc1 (centres undefined),1.92%,–,–
COc1ccc(C(=O)N2CCN(C(C(=O)O)c3cccc(O)c3)CC2)cc1 (centres undefined),-24.9%,–,–
COc1ccc(-c2cc(-c3cccc4[nH]ncc34)cn3cncc23)cn1,-3.99% [at 88.5 µM],–,–
FC(F)(F)c1ccc(CN2CCn3c(nnc3-c3ccccc3)C2)cc1,-4.47%,–,–
COC(=O)CNC(=O)C1CN(c2ccccc2)C(=O)N1 (centres undefined),–,inactive [at 88.5 µM],–
Cc1ccc(Nc2ccnc(N3CCC(C(=O)Nc4ccccc4F)CC3)n2)cc1,–,inactive,–
COc1ccc(C(=O)N2CC[C@@H](CC(=O)O)[C@@H](CCN3C[C@@H]4C[C@H](C3)c3cccc(=O)n3C4)C2)cc1,-10.5%,–,–
Cc1ccc(C(=O)N2C[C@@H](Oc3ccccc3)C[C@H]2C(=O)N2CCCC2)cn1,-20.6%,–,–
COc1ccccc1CN1CC[C@@H](CO)N(C)c2ncccc2C1,-5.98% [at 88.5 µM],–,–
Fc1cccc(C2CCCCCN2Cc2cn(-c3ccccc3)nn2)c1 (centres undefined),-3.5% [at 11.5 µM],–,–
Cc1nc(C)c(C(=O)N2CCc3nnc([C@@H]4C[C@@H](O)CN4C(C)C)n3CC2)s1,-2.49%,–,–
COc1ccc(-c2nnc(C[C@@H]3C[C@@H](C(C)C)[C@H](CN4CCC(C(N)=O)CC4)C=C3C)o2)cc1,–,inactive,–
CC[C@H]1CN(C(=O)NC(C)C)CC[C@H]1CC(=O)Nc1ccccc1,–,inactive [at 88.5 µM],–
C=CCNC(=O)C1N(C(C)C)C(=O)C12CCCC2 (centres undefined),–,inactive,–
COc1ccccc1Cn1c(=O)c(C(=O)NCc2ccc(F)cc2)nc2cccnc21,–,inactive,–
COC(=O)[C@@H]1CN(C(=O)c2cccnc2)CCN1C(C)=O,-50.5% [at 88.5 µM],–,–
O=C(NCC1CCCO1)c1csc(N2CCN(c3ccccc3F)CC2)n1 (centres undefined),-18.5%,–,–
C=CCN(C)C(=O)C[C@@H]1c2nc(NC(=O)c3ccc(C(C)(C)C)cc3)sc2C[C@@H]2[C@](C)(CO)[C@H](O)CC[C@]21C,1.21%,–,–
O=C(c1ccc(C(F)(F)F)cc1)N1CCN(c2ccnc3ccnn23)CC1,–,inactive,–
Cc1ccc(C(=O)Nc2ccc(C(O)[C@H]3COCC(=O)N3Cc3ccccc3F)cc2)cc1 (some centres undefined),3.69%,–,–
O=C(NCCn1ccc2ccc(Cl)cc21)C1CC(=O)N(c2n[nH]c3ccccc23)C1 (centres undefined),–,inactive,–
COc1ccc(C(=O)N2CCCC(CO)CCNC(=O)CC2)c(OC)n1 (centres undefined),–,inactive,–
O=C1COCC2(CN(c3ccc(C(F)(F)F)cn3)C2)CN1c1cccnc1,-31.6% [at 88.5 µM],–,–
Cc1cc(S(=O)(=O)NCC2CCOCC2)ccc1F,-5.6%,–,–
